From PubChem BioAssay (NCI) come the findings set out here.

Test systems include HCT-15 colon; HT29 colon; SNB-75 CNS; SNB-19 CNS; U251 CNS; PC-3 prostate; SK-MEL-5 melanoma; UACC-62 melanoma; LOX IMVI melanoma; SK-MEL-28 melanoma; SK-MEL-2 melanoma; EKVX NSCLC; SN12C renal; UO-31 renal; TK-10 renal; ACHN renal; CAKI-1 renal; A498 renal; CCRF-CEM leukemia; MOLT-4 leukemia.
What all share (assay): NCI-60 one-dose screen, 48 h (100 = growth as untreated, 0 = no growth, -100 = all killed)
Common to all, as to settings: 10 µM unless noted

This is part of a sample that, as a whole, favours compounds with a hit. Of some 83,000 tested, about 20% had one in any assay.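 Assay: single dose, 48 h. Readout: percent growth (0 = no net growth; negative = cell death). Active: <10.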 Unmarked numbers belong to inactive results. Activity calls are given as the source filed them.

Turning to `O=C(/C=C\c1ccco1)/C=C/c1ccco1`, the growth was 105% in the experiment on HCT-15 colon; 108% with HT29 colon; 94.5% in the experiment with SNB-75 CNS; 105% with SNB-19 CNS; 104% in the experiment on U251 CNS; 95.6% in the experiment with PC-3 prostate. Besides, the growth is 101% with SK-MEL-5 melanoma; 100% in the experiment on UACC-62 melanoma; 96.8% in the experiment with LOX IMVI melanoma; 110% in the experiment with SK-MEL-28 melanoma; 109% in the experiment on SK-MEL-2 melanoma; 99.5% in the experiment on EKVX NSCLC. Moreover, the growth in the experiment on SN12C renal is 97.7%; with UO-31 renal it was 76.3%; with TK-10 renal it was 108%; in the experiment with ACHN renal, 110%; in the experiment with CAKI-1 renal, 107%; in the experiment on A498 renal it was 97.5%. Besides, the values for the growth in the experiment on CCRF-CEM leukemia and in the experiment with MOLT-4 leukemia were 8.75% (active) and 112%, respectively.

Consider `COc1cc(/C=C2\C(=O)N(c3c(Cl)cccc3Cl)c3ccccc32)cc(OC)c1OCCCCCCn1c2ccccc2c(=O)c2ccccc21`, for which the growth in the experiment on HCT-15 colon was 108%; in the experiment with HT29 colon, 103%; in the experiment on SNB-75 CNS, 73.6%; in the experiment on SNB-19 CNS it was 98.4%; with U251 CNS it was 103%; in the experiment on PC-3 prostate it was 87.1%. For the same molecule, the growth in the experiment on SK-MEL-5 melanoma is 96.1%; with UACC-62 melanoma it was 93.3%; in the experiment with LOX IMVI melanoma it was 98.4%; with SK-MEL-28 melanoma it was 99%; in the experiment with SK-MEL-2 melanoma, 96.2%; in the experiment on EKVX NSCLC, 111%. The growth is 96.8% with SN12C renal; 74.3% in the experiment with UO-31 renal; 112% in the experiment on TK-10 renal; 91.9% in the experiment on ACHN renal; 82.9% with CAKI-1 renal; 123% in the experiment on A498 renal. The figures for the growth in the experiment on CCRF-CEM leukemia and with MOLT-4 leukemia were 104% and 90%, respectively.

In the case of `O=C(N=Nc1c(O)[nH]c2ccccc12)Nc1ccc(Cl)cc1`, the growth in the experiment with HCT-15 colon is 87.3%; with HT29 colon, 93.5%; with SNB-75 CNS it was 101%; in the experiment with SNB-19 CNS, 89.3%; in the experiment on U251 CNS, 100%; in the experiment on PC-3 prostate, 89.8%. The growth was 90.7% in the experiment on SK-MEL-5 melanoma; 75.7% in the experiment with UACC-62 melanoma; 86.5% with LOX IMVI melanoma; 91.5% with SK-MEL-28 melanoma; 99.7% in the experiment on SK-MEL-2 melanoma; 86.5% in the experiment with EKVX NSCLC. Besides, the growth in the experiment with SN12C renal was 97.1%; with UO-31 renal, 69.2%; in the experiment with TK-10 renal it was 101%; with ACHN renal, 80.5%; with CAKI-1 renal, 89.2%; in the experiment on A498 renal, 77.6%. Moreover, the growth with CCRF-CEM leukemia is -8.91% (active); in the experiment on MOLT-4 leukemia it was 87.3%.

Regarding `O=C(NCc1ccc2c(c1)OCO2)NCC1CCCC(CNC(=O)NCc2ccc3c(c2)OCO3)C1` (stereo not given), the growth with HCT-15 colon is 99.2%; with HT29 colon, 110%; in the experiment on SNB-75 CNS, 97.3%; with SNB-19 CNS, 87.7%; with U251 CNS it was 103%; in the experiment on PC-3 prostate it was 102%. For the same molecule, the growth is 102% with SK-MEL-5 melanoma; 95.8% in the experiment with UACC-62 melanoma; 97.9% in the experiment with LOX IMVI melanoma; 114% in the experiment on SK-MEL-28 melanoma; 109% in the experiment with SK-MEL-2 melanoma; 106% in the experiment on EKVX NSCLC. The growth in the experiment on SN12C renal is 102%; in the experiment with UO-31 renal, 95.7%; in the experiment with TK-10 renal, 101%; with ACHN renal, 105%; in the experiment on CAKI-1 renal it was 89.6%; in the experiment on A498 renal it was 95.3%. Besides, the values for the growth with CCRF-CEM leukemia and in the experiment on MOLT-4 leukemia were 85.1% and 92.9%, respectively.

For `Cn1ncc2ccc(-c3nc(-c4ccccc4)[nH]c3-c3n[nH]c(=O)n3C3CC3)cc21`, the growth in the experiment on HCT-15 colon is 100%; in the experiment on HT29 colon, 87.1%; in the experiment with SNB-75 CNS, 81.2%; in the experiment on SNB-19 CNS it was 95.9%; in the experiment on U251 CNS it was 100%; in the experiment on PC-3 prostate it was 77.9%. The growth with SK-MEL-5 melanoma is 98.8%; in the experiment on UACC-62 melanoma it was 100%; with LOX IMVI melanoma, 97.2%; in the experiment with SK-MEL-28 melanoma, 102%; in the experiment on SK-MEL-2 melanoma, 101%; with EKVX NSCLC it was 96%. Moreover, the growth with SN12C renal is 101%; with UO-31 renal, 93.1%; in the experiment on TK-10 renal it was 103%; with ACHN renal, 97%; with CAKI-1 renal it was 94.8%; with A498 renal it was 48.7%. Moreover, the growth was 96.4% with CCRF-CEM leukemia and 93.5% in the experiment on MOLT-4 leukemia.

Take `COc1ccc(-c2nnc(SCC(=O)Nc3ccc(/C(C)=N\O)cc3)n2-c2ccccc2)cc1OC`: the growth in the experiment with HCT-15 colon was 98.6%; in the experiment with HT29 colon, 91.2%; with SNB-75 CNS it was -16.5% (active); with SNB-19 CNS it was 75.8%; with U251 CNS, 34.4%; with PC-3 prostate, 110%. The growth with SK-MEL-5 melanoma is 94.6%; with UACC-62 melanoma, 82.8%; with LOX IMVI melanoma, 80.1%; in the experiment on SK-MEL-28 melanoma, 87.3%; in the experiment on SK-MEL-2 melanoma it was 57.6%; with EKVX NSCLC, 71.1%. The growth in the experiment with SN12C renal was 71.8%; in the experiment on UO-31 renal, 104%; in the experiment with TK-10 renal it was 41.1%; in the experiment on ACHN renal, 75.5%; in the experiment with CAKI-1 renal, 87.4%; in the experiment with A498 renal it was 91.8%. For the same molecule, the growth in the experiment with CCRF-CEM leukemia is 98.5%; in the experiment with MOLT-4 leukemia it was 91.7%.

For `COc1cc(-c2nc(NC(C)=O)sc2-c2ccnc(NCCNS(=O)(=O)c3ccccc3)n2)ccc1Cl`, the growth was 31.7% with HCT-15 colon; 3.97% (active) with HT29 colon; 15.7% with SNB-75 CNS; 53.9% with SNB-19 CNS; 31.5% in the experiment on U251 CNS; 16.3% in the experiment with PC-3 prostate. The growth in the experiment on SK-MEL-5 melanoma is 1.64% (active); with UACC-62 melanoma, 23%; with LOX IMVI melanoma, 32.1%; in the experiment with SK-MEL-28 melanoma, 35.6%; in the experiment on SK-MEL-2 melanoma, -12.6% (active); in the experiment with EKVX NSCLC it was 45.4%. Besides, the growth was 48.2% in the experiment on SN12C renal; 63.3% in the experiment with UO-31 renal; 39.5% with TK-10 renal; 44% in the experiment on ACHN renal; 57.9% in the experiment on CAKI-1 renal; 27.1% in the experiment with A498 renal. The growth with CCRF-CEM leukemia is 13%; with MOLT-4 leukemia, 15.5%.

Turning to `CN(C)c1ccc(-c2cc(-c3ccc(Nc4nc(Nc5ccc(Cl)cc5)nc(Nc5ccc(Cl)cc5)n4)cc3)nc(N)c2C#N)cc1`, the growth is 75.9% in the experiment with HCT-15 colon; 80.3% with HT29 colon; 83.8% in the experiment with SNB-75 CNS; 97.8% in the experiment on SNB-19 CNS; 63.3% in the experiment with U251 CNS; 57.7% in the experiment with PC-3 prostate. Further, the growth in the experiment with SK-MEL-5 melanoma was 66.7%; with UACC-62 melanoma it was 91%; in the experiment on LOX IMVI melanoma, 72.7%; in the experiment with SK-MEL-28 melanoma, 88.7%; in the experiment with SK-MEL-2 melanoma, 68.5%; in the experiment with EKVX NSCLC it was 79.8%. Further, the growth with SN12C renal was 113%; with UO-31 renal it was 67.5%; in the experiment on TK-10 renal, 104%; in the experiment with ACHN renal, 82.4%; in the experiment with CAKI-1 renal, 82.3%; with A498 renal, 92.5%. For the same molecule, the growth in the experiment with CCRF-CEM leukemia is 46.9%; with MOLT-4 leukemia, 45%.
